Screening data: PubChem BioAssay, National Center for Advancing Translational Sciences (NCATS)
VACV Venus inh: vaccinia inhibition (Venus reporter) | 330,000 compounds, 0.46% hits | Vaccinia virus Venus reporter expression, fluorescence | Potency, µM (top dose mostly 36.5 µM), inactives show at the top dose activity change, negative = inhibition, actives largely listed as inhibitors; calls by dose curve; tested in A549 cells; also: potency is read from the fitted curve at half-maximal effect; nearly all actives have a fitted effect of over 30% in size
Lassa entry inh: blocks Lassa virus binding to or entry into cells; Potency, µM (series often up to 37.9 µM), for inactives: top-dose activity change, negative = inhibition, usual class: inhibitors; AID 540256; 300,000 compounds, 1.2% hits; Lassa virus pseudotype entry inhibition, cell reporter; calls by dose curve; tested in HEK293 cells; also: potency is read from the fitted curve at half-maximal effect; nearly all actives have a fitted effect of over 50% in size
VACV mCherry inh: vaccinia inhibition (mCherry reporter); Vaccinia virus mCherry reporter infection, fluorescence; Potency, µM (titrated, usually from 36.5 µM), inactives show top-dose activity change, negative = inhibition, usual class: inhibitors; 310,000 compounds, 0.63% hits; calls by dose curve; tested in A549 cells; also: potency is read from the fitted curve at half-maximal effect; nearly all actives have a fitted effect of over 35% in size
MARV entry inh: blocks Marburg virus binding to or entry into cells | Marburg virus pseudotyped entry inhibition, cell reporter | AID 540276 | 300,000 compounds, 1.8% hits | Potency, µM (doses to about 37.8 µM), inactives show at the top dose activity change, negative = inhibition, actives largely listed as inhibitors; calls by dose curve; tested in HEK293 cells; also: potency is read from the fitted curve at half-maximal effect
FMDV inh: blocks foot and mouth disease virus; Potency, µM (highest dose often 57.9 µM), without a hit: at the highest dose activity change, negative = inhibition, hits mostly inhibitors; AID 1159524; 410,000 compounds, 1.2% hits; FMDV antiviral cell-based qHTS; calls by dose curve; tested in HEK293T cells; also: read-out not given here; potency is read from the fitted curve at half-maximal effect; nearly all actives have a fitted effect of over 45% in size
HCMV antiviral: human cytomegalovirus inhibition; HFF cells, HCMV-luciferase reporter, 72 h; hits give low values; activity change, negative = inhibition, % at 57.5 µM; 410,000 compounds, 4.5% hits; in the data active = activity change below about -60%; inconclusive = no clear call, values can overlap the other calls; inactive = above about -39%
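HFF cells seeded 16 h at 37C, treated with compounds, infected with luciferase-reporter HCMV at MOI 1 PFU/cell; luciferase read at 72 h post infection, normalized to buffer-only and Salinomycin controls.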
* = called active by the depositor; i = inactive; ? = inconclusive; / = no result shown; + = active, no number; ! = not confirmed by another sample; [ ] = dose if it differs, or a comment. Hits are enriched below; roughly 6.5% of the tested compounds scored in any of these assays. % is scaled to controls: 0 for no effect and ±100 for the full control effect.

SMILES	VACV Venus inh	Lassa entry inh	VACV mCherry inh	MARV entry inh	FMDV inh	HCMV antiviral
O=C(O)c1ccc(-n2c(/C=C\c3ccc(O)cc3)nc3ccccc3c2=O)cc1	-6.3%	-14.2%[46.1 µM]	-5.4%	/	-22.0%	-13.5
COc1cccc(-c2nnc3sc(C4CCCCC4)nn23)c1	/	-7.0%	/	14.9%	17.6%	-83.8*
NC1=CC(=O)C(=O)c2ccccc21	?	?	14.1µM*	?	39.8µM*	-63.6*
Cc1ccc(Cc2c(-c3cccc(Br)c3)nc3c4ccccc4ccn23)cc1	/	/	/	/	/	79.3
COc1ccc(CNC(=O)c2oc3c(c2C)-c2nn(Cc4ccc(Cl)cc4)cc2CC3)cc1	?	2.6%[46.1 µM]	-25.1%	/	?	-32.5
Cc1cc(=O)oc2c(CN3CCN(C)CC3)c(O)c(Cl)cc12	-11.6%	6.2%	-21.3%[1.46 µM]	15.7%	20.9%	-102.0*
COCCn1c(=O)cnc2cnc(N3CCN(C)CC3)nc21	/	/	/	/	-10.6%	/
CCCNC(=O)c1ccc(C)c(NC(=O)C2=C(C)OCCS2)c1	-18.2%	10.3%[46.1 µM]	-1.6%	4.4%[46.1 µM]	-4.5%	-77.2*
Cc1cc2c(=O)n(Cc3ccco3)c(SCC(=O)N3CCCc4ccccc43)nc2s1	?	?	?	?	/	-88.0*
COc1cccc(-c2ccc3c(N)c(C(=O)NCc4ccc(Cl)cc4)sc3n2)c1	-23.1%	7.94µM*	?	-14.1%[46.1 µM]	-4.0%	-23.6
CCOc1cccc(/C=C/c2ccc3cccc(O)c3n2)c1OC	-15.2%	?	?	?	-16.4%	-92.5*
COc1ccc(C2C(=O)N(C3CCCCCC3)CC(=O)N2Cc2ccccc2)cc1 (stereo not given)	-8.6%	?	0.1%	/	-29.3%	-67.3*
COc1ccc(-c2oc(=O)c3cc(OC)c(OC)cc3c2-c2ccc3c(c2)OCO3)cc1	-10.9%	/	-4.0%	/	3.4%	-19.4
COc1ccccc1OCC(=O)N/N=C/c1cccc2cccnc12	-30.0%	-18.2%	?	-28.2%	-10.3%	-4.3
CC(C)NC[C@H](O)COc1cccc2[nH]ccc12	-7.5%	12.6%	-10.8%	?	-8.4%	-80.8*
O=C(Nc1ccccc1)C1=C[C@@H](C2CCCCC2)C[C@@H](OCc2ccc(CO)cc2)O1	-2.5%	/	-28.1%	/	2.7%	-60.1*
Cc1ccc(N2CCN(C(=O)C3CCCN(c4ncnc5c4nc4n5CCCCC4)C3)CC2)c(C)c1 (stereo not given)	/	/	/	/	?	21.1
O=C(Cc1sc(-c2ccccc2Cl)nc1-c1ccccc1)Nc1ccccc1	1.4%	?	/	?	?	-89.7*
CC(C)(C)C(=O)Nc1sc2c(c1-c1nc3ccccc3[nH]1)CCCC2	/	4.3%	/	?	-6.2%	-107.4*
O=C(CSc1nnc(-c2ccncc2)o1)NCc1ccccc1	-8.3%	-2.1%	i	0.8%	-4.9%	-89.7*
Clc1ccc(C2=C3CCCCn4c(-c5ccccc5)c[n+](c43)C2)cc1	-12.0%	-20.7%	-15.7%	?	0.0%	-9.1
C=C(C)C(=O)OCC(O)COc1ccc(C(C)(C)c2ccc(OCC(O)COC(=O)C(=C)C)cc2)cc1 (stereo not given)	?	/	?	/	39.8µM*	36.2
Cn1c(C(=O)NCC2CCCO2)cc2oc3ccccc3c21 (stereo not given)	-20.0%	?	/	?	5.1%	33.2
Nc1nc(Cl)nc2c1ncn2C1CC(O)C(CO)O1 (stereo not given)	?	/	2.51µM*	/	0.0%	-1.9
O=c1c2ccccc2c(-c2ccc(Cl)cc2)nn1-c1ccccc1	/	-2.0%	/	-2.2%	-27.6%	-63.4*
SMILES	VACV Venus inh	Lassa entry inh	VACV mCherry inh	MARV entry inh	FMDV inh	HCMV antiviral
COC(OC)c1ccnc(-c2ccc(OC(C)=O)cc2)n1	-6.8%	14.3%[46.1 µM]	i	12.7%[46.1 µM]	11.2%	-82.9*
Cc1cccc(COc2ccc(/C(O)=C3\C(=O)C(=O)N(CCN(C)C)[C@H]3c3ccncc3)cc2)c1	/	/	/	8.1%	/	/
COc1ccc(-n2ncc(C(=O)NCCCN3CCCCC3)c2C2CCN(C(=O)OC(C)(C)C)CC2)cc1	-21.5%	-16.7%[46.1 µM]	-16.0%	/	-1.2%	+
C#CCN(C[C@H]1[C@H](OC(=O)NCC2CCCCC2)[C@H](OC(=O)NCC2CCCCC2)C[C@@H](C(=O)OC)[C@H]1C(=O)OC)S(=O)(=O)c1ccc(C)cc1	?	/	-14.5%	/	0.0%	-8.3
CCc1cccc(CC)c1N1C(=O)COCC1=O	-5.2%	/	-6.4%	/	0.0%	-62.3*
CCOC(=O)c1cccc(C2=CC(=O)C[C@H](c3ccc(OC)c(OC)c3)C2)c1	-20.3%	/	-13.4%	/	39.8µM*	15.6
CCCCNc1c(-c2ccc(OC)c(SC3CCCCC3)c2)nc2ccc(C)cn12	11.2µM*	/	10µM*	/	22.4µM*	-100.7*!
CCc1c(C2CC2)ncn1Cc1cccc(-c2ccccc2)c1	-22.3%	/	-7.5%	/	?	-98.9*
Cc1ccc(-c2nnc(Nc3ccccc3)c3ccccc23)cc1S(=O)(=O)N1CCOCC1	-20.2%	-13.9%[46.1 µM]	?	/	?	-1.2
Cc1ccccc1-n1c(=O)c(C#N)cc2c(=O)n3ccccc3nc21	/	8.1%	/	-2.7%	-18.2%	-24.1
O=C(N/N=C/c1ccc(Sc2nc3ccccc3[nH]2)o1)c1ccncc1	-9.2%	?	-2.2%	21.0%	-21.5%	?
C[C@@H]1[C@H](c2ccccc2)OCCS(=O)(=O)N1Cc1ccc(F)cc1	-21.8%	/	i	/	/	/
COc1ccc(C(=O)Nc2ccccn2)cc1	15.5%	13.4%	10.2%	18.4%[46.1 µM]	5.0%	33.7
CCN1CC2=C(OC(N)=C(C#N)C2c2cccs2)/C(=C/c2cccs2)C1 (stereo not given)	-19.6%	?	i	?	28.2µM*	2.3
CCN1CCCC1CNCc1cc2ccc(SC)cc2nc1-c1cc(OC)ccc1OC (stereo not given)	27.4%	/	9.3%	/	-1.8%	/
O=[N+]([O-])c1ccccc1-c1cc(-c2ccccc2Br)no1	/	/	/	/	/	71.1
Nc1nc(NCCc2ccccc2)nc(NCc2ccccc2)c1[N+](=O)[O-]	/	/	/	5.2%	0.0%	-3.2
Cc1ccc(CCNC(=O)C2CC(=O)N(CCc3ccc(C)cc3)C2)cc1 (stereo not given)	-2.4%	?	-16.1%	/	8.5%	-33.4
